BoNT A protease = blocks Botulinum neurotoxin A light chain protease | multiplex microsphere protease substrate cleavage, flow cytometry | inhibition, % at 10 µM | 0.17% of 360,000 active | AID 588499; also: plate controls were buffer without enzyme for full effect and enzyme alone for no effect
Anthrax LF inh2 = anthrax lethal factor protease inhibition; P15917; multiplex microsphere protease cleavage assay, LF; inhibition, % at 10 µM; 0.12% of 360,000 active; AID 588501; also: plate controls were buffer without enzyme for full effect and enzyme alone for no effect
VHR inh abs = inhibitors of human VHR1 phosphatase (DUSP3); P51452; recombinant VHR phosphatase, pNPP absorbance; inhibition, % at 13.3 µM; 0.52% of 290,000 active; in the data active = inhibition above about 50%
Autofluor counter = compound fluorescence in toxin protease inhibitor counterscreen. compound autofluorescence counterscreen, microsphere flow cytometry; hits give high values. fluorescence intensity (test concentration not listed). 3.1% of 360,000 active; in the data active = fluorescence intensity above about 16000; inconclusive = no clear call, values can overlap the other calls
SARS 3CLpro inh = SARS-CoV 3CLpro protease inhibition | P0C6X7 | recombinant SARS-CoV 3CLpro, quenched FRET peptide cleavage | inhibition, % at 6 µM | 0.14% of 290,000 active; in the data active = inhibition above about 12%
BoNT F protease = blocks Botulinum neurotoxin F light chain protease; Multiplex microsphere protease cleavage assay, flow cytometry; AID 588497; inhibition, % at 10 µM; 0.22% of 360,000 active; in the data active = inhibition above about 35%, passing the limit was not always enough; inconclusive = no clear call, values can overlap the other calls; also: plate controls were buffer without enzyme for full effect and enzyme alone for no effect
The depositor's hits bear a star; ? = inconclusive; · = no result given. Shown are actives, neighbours in structure and some others; about 3.9% of the full set was active somewhere. Rule as the data show it, unless noted: active = inhibition above about 30%; inconclusive = no clear call, values can overlap the other calls; inactive = below that.

SMILES	BoNT A protease	Anthrax LF inh2	VHR inh abs	Autofluor counter	SARS 3CLpro inh	BoNT F protease
O=C(NC(Cc1c[nH]c2ccccc12)C(=O)O)c1ccc(Br)cc1 (configuration not stated)	0	-2	10	2115	0	-7
CCC(=NCCN1CCOCC1)c1c(O)n(C2CCCCC2)c(=O)[nH]c1=O	1	-2	-6	5537	2	9
OC(c1ccccc1)c1cccnc1 (configuration not stated)	0	-1	5	10157	-2	1
CN(C)S(=O)(=O)c1ccc2nc(NC(=O)c3cccs3)sc2c1	0	-2	8	21214*	4	-2
CC(=O)c1ccccc1C(=O)N1CCC(n2nccc2NC(=O)C2CC2)CC1	-2	-4	-8	?	-2	-9
O=C(CN1C(=O)/C(=C/c2ccc(F)cc2)SC1=S)NC1CCS(=O)(=O)C1 (configuration not stated)	0	-2	3	4289	5	-8
CNc1nc(-c2ccccc2)nnc1C(F)(F)F	?	-2	16	22123*	3	0
c1cncc(CNCc2ccco2)c1	-4	14	10	3666	-1	6
CS(=O)(=O)Nc1ccccc1-c1ccc2nccn2c1	0	-2	·	4036	·	-10
CC(=O)Nc1cccc(-c2csc(C(O)c3ccc(F)cc3)n2)c1 (configuration not stated)	0	-2	·	4012	·	-4
COc1ccc(NC(=O)c2ccccc2C)c(OC)c1	-1	-2	8	16437*	1	2
CC1(C)Cc2ccccc2-c2nnc(SCC(=O)N3CCc4ccccc43)n21	-2	-3	-12	24428*	-5	-3
Cc1cc(C)n(-c2nc(N(c3ccccc3)c3ccccc3)nc(-n3nc(C)cc3C)n2)n1	-7	-2	31	17611*	0	-5
CCn1c(SCC(=O)c2ccc(OC)cc2)nnc1C1CC1	-2	0	-1	4200	2	-12
Cc1cc(C)c(S(=O)(=O)N2CCN(S(=O)(=O)N3CCOCC3)CC2)c(C)c1	-1	-10	16	4007	4	14
CCOC(=O)c1c(C)c(C(=O)NCc2cccnc2)c(C)n1CC	?	2	6	20195*	-4	1
CCOC(=O)C1C(c2ccccc2Cl)NC(=O)N(C)C1(O)C(F)(F)F (configuration not stated)	-2	-5	22	16952*	0	-4
COc1ccc(S(=O)(=O)Nc2c(NC3CCCCC3)c3ccccc3oc2=O)cc1OC	-1	1	-6	6495	1	1
CCC(C)NC(=O)c1cn(-c2cccc(OC)c2)c(=O)c2ccccc12 (configuration not stated)	3	20	2	3624	-1	22
O=S(=O)(Nc1ccc2c(c1)OCO2)c1ccccc1	?	-2	15	23731*	0	-8
CCCC(=O)Nc1ccc(OCC(=O)OC)cc1	0	-1	28	3063	-1	-30
Cn1c(CO)cnc1SCc1c(Cl)cccc1Cl	?	-1	-4	22193*	1	-1
CC1=C(C(=O)Nc2ccc(C)cc2C)C(c2ccc([N+](=O)[O-])cc2)n2ncnc2N1 (configuration not stated)	0	0	20	3582	0	-6
O=C(OCC1OC2OC3(CCCCC3)OC2C2OC3(CCCCC3)OC12)c1ccccc1 (configuration not stated)	0	-1	-2	2421	2	-4
CC1CCN(C(=O)CSc2nc(N)cc(N)n2)CC1	-3	-2	15	23394*	0	-5
SMILES	BoNT A protease	Anthrax LF inh2	VHR inh abs	Autofluor counter	SARS 3CLpro inh	BoNT F protease
CC1(C)C(c2ccccc2)=NC(c2cccnc2)N1O (configuration not stated)	?	0	-9	21816*	2	0
CCN(CC)CCCn1c(=S)[nH]c2cc(OC)c(OC)cc2c1=O	?	-1	0	22782*	-1	-8
COc1ccc(N(CC(=O)N2CCc3ccccc32)S(=O)(=O)c2c(C)n[nH]c2C)cc1	?	-23	21	17257*	0	12
CCCN1Cc2cccc(C(=O)Nc3cc(OC)cc(OC)c3)c2C1=O	1	-8	12	22619*	1	2
CCn1c(CC(=O)Nc2ccc(C)cc2)nnc1SCC(=O)NCCc1ccccc1	-5	-1	17	24526*	4	-7
COc1cc(C(C)=O)ccc1OCc1cc(C(=O)N(C)CCC2CCCCO2)no1 (configuration not stated)	0	0	58*	5749	0	1
Cc1ccc(SC[C@H](C)CN2CC[C@H](C(C)(C)C)CCC2=O)cc1	1	-2	9	3658	-4	2
O=C(CN1C(=O)NC2(CCc3ccccc32)C1=O)Nc1ccc(Cl)cc1F (configuration not stated)	0	-6	·	3919	·	-11
Cc1cc(N(CN2CCCC2=O)C(=O)c2ccccc2)no1	-2	0	19	23950*	0	-5
CCOC(=O)COc1ccc2c(c1)C(=O)CC(C)(C)O2	4	-4	4	21356*	-9	5
COc1ccc(-c2cn[nH]c2N)c(OC)c1	7	-17	1	17696*	-1	4
O=C(Nc1c(F)cc(F)cc1Br)c1cccnc1	-1	0	4	23919*	-1	-2
CCN(CC(=O)NCc1ccc(F)cc1)C(=O)CCNS(=O)(=O)c1cccc(C)c1	-1	-2	·	4099	·	-15
COc1ccc(/C(O)=C/Sc2nnc(Cc3ccccc3)o2)cc1	-2	-6	6	24165*	1	-4
COc1ccc(S(=O)(=O)N(C)CC(=O)N2CCC(C(N)=O)CC2)cc1Cl	?	0	-11	21013*	-1	-5
COC(=O)Nc1ccc(NC(C)=O)cc1	-1	-1	-1	23186*	7	-1
Cc1csc(C2=C(O)CN(CCc3ccccc3)C2=N)n1	-2	-4	10	12294	-2	-14
c1ccc(Cc2nnc3sc(-c4ccc5c(c4)OCO5)nn23)cc1	-1	-3	·	10869	4	2
O=C(COC(=O)CC12CC3CC(CC(C3)C1)C2)Nc1cccnc1Cl	-1	0	15	4342	5	1

Source: PubChem (several laboratories)
